Data as given in ChEMBL document CHEMBL1157539, “Thousands of chemical starting points for antimalarial lead identification” (Nature, 2010).
Where “and” joins values, the source holds several entries; their conditions need not be identical. Equal entries are not always repeated. Out of some 13,000 compounds screened, fewer than 10 showed an effect of 50% or more. The list is a sample of the results.

test system: Plasmodium falciparum; experiment: GSK_TCMDC: Inhibition of Plasmodium falciparum 3D7 LDH activity, using an LDH reporter assay. Test compounds present at 2uM; format: functional, organism-based

`c1ccc(-c2ccc(-c3csc(Nc4ccncc4)n3)cc2)cc1` was tested. Which inhibition did it give?
Its inhibition is 3%.

`Cc1ccc2nc(C)cc(N/N=C/c3ccc([N+](=O)[O-])o3)c2c1` was tested. Which inhibition did it give?
The inhibition was 0%.

For `O=C(Nc1ccsc1)Nc1cccc(-c2cccc(-c3nc4cc(F)ccc4[nH]3)c2)c1`, which inhibition is on record?
The inhibition was 2%.

Which inhibition does the source give for `OCC(c1ccccc1)n1c(COc2ccc(Cl)cc2)nc2c(OCCCN3CCCCC3)cccc21` (centres undefined) here?
The inhibition was 0%.

How did the inhibition turn out when `CCN1CCC(N(Cc2ccc(-c3ccc(C(F)(F)F)cc3)cc2)C(=O)Cn2c(CCc3cccc(F)c3F)cc(=O)c3c2CCCC3)CC1` was run?
Its inhibition is 0%.

`COc1ccc2c(NN=Cc3cccc(F)c3)ccnc2c1` was tested. Which inhibition did it give?
The inhibition was 0%.

`N#Cc1ccc(N2CCN(Cc3cccc(-c4ccc(-c5nc6cc(C(F)(F)F)ccc6[nH]5)cc4)c3)CC2)nc1` was tested. Which inhibition did it give?
The inhibition was 0%.

Which inhibition does the source give for `Nc1nc(N)c2c(ccc3[nH]c(-c4ccccc4Cl)nc32)n1` here?
Its inhibition is 0%.

How did the inhibition turn out when `C=CCc1cccc(OC)c1OCCCON1C(=N)N=C(N)NC1(C)C` was run?
Its inhibition is 0%.

With `CC(C)CCn1c(Sc2ccc(C#N)c([N+](=O)[O-])c2)nnc1-c1ccc(Cl)cc1` as the molecule, how does the inhibition read?
Its inhibition is 0%.

For `Cc1n[nH]c2ccc(-c3ccc4nccc(N5CCC(N)CC5)c4c3)cc12`, which inhibition is on record?
Its inhibition is 0%.

How did the inhibition turn out when `CCOc1ccc2c(=NN=Cc3ccccc3F)cc(C)[nH]c2c1` was run?
The inhibition was 0%.

With `COc1cc(CN=C(S)NN=C(C)c2ccccn2)cc(OC)c1OC` as the molecule, how does the inhibition read?
Its inhibition is 0%.

With `COc1ccc2c(c1)CC(C)(C)NC2CCCCCCCCC1NC(C)(C)Cc2cc(OC)ccc21` (centres undefined) as the molecule, how does the inhibition read?
The inhibition was 0%.

Which inhibition does the source give for `CCCC(=O)c1cnc2c(OCCCc3c[nH]cn3)cccc2c1Nc1c(C)cccc1C` here?
Its inhibition is 3%.

How did the inhibition turn out when `CC[C@H](N/C(=N\c1ccc(-c2ccccc2)cc1)Nc1ccc(C#N)cc1O)c1ccccc1` was run?
The inhibition was 4%.

With `COc1c(Br)cc(Br)cc1-c1ccc(CN2CC3CCC2CC3)[nH]1` as the molecule, how does the inhibition read?
The inhibition was 0%.

With `CCCCCCN1CCC(NCc2ccc(Cl)cc2)CC1` as the molecule, how does the inhibition read?
The inhibition was 0%.

`COc1cc(NC(=O)c2sc(-c3ccc(Cl)cc3)cc2NC(=O)c2cccc(N(C)C)c2)ccc1OCCN1CCCC1` was tested. Which inhibition did it give?
Its inhibition is 0%.

How did the inhibition turn out when `CCN(C1CCCCC1)S(=O)(=O)c1ccc(OC)c(N2CCN(C(=O)C(Cl)(Cl)Cl)CC2)c1` was run?
Its inhibition is 3%.

How did the inhibition turn out when `O=C(NCCCN1CCOCC1)c1cccc(Nc2nccc(Nc3ccc(Oc4ccccc4)cc3)n2)c1` was run?
Its inhibition is 0%.

Which inhibition does the source give for `CCC(=O)N(c1ccccc1)C1CCN(CCCC(NC(=O)c2cc(C(F)(F)F)cc(C(F)(F)F)c2)c2ccc(Cl)c(Cl)c2)CC1` (centres undefined) here?
The inhibition was 0%.

`O=C(/C=C/c1ccc(-c2nc3ccc(Cl)cc3[nH]2)cc1)NC1CCN(Cc2ccccc2)CC1` was tested. Which inhibition did it give?
Its inhibition is 0%.

Which inhibition does the source give for `CN(C)c1ccc(-c2csc(C(=O)NC3CCN(CCC(C)(C)C)C3)c2)cc1` (centres undefined) here?
Its inhibition is 2%.

How did the inhibition turn out when `NC(=O)c1cccc(C(=O)Nc2cccc(-c3cccc(-c4nc5cc(F)ccc5[nH]4)c3)c2)c1` was run?
The inhibition was 1%.

How did the inhibition turn out when `Cc1ccc(Cl)c2sc(N3CCN(C(=O)c4ccc([N+](=O)[O-])o4)CC3)nc12` was run?
The inhibition was 0%.

With `O=C(c1ccc([N+](=O)[O-])o1)N1CCN(c2nc3c(F)cc(F)cc3s2)CC1` as the molecule, how does the inhibition read?
The inhibition was 0%.

Which inhibition does the source give for `O=C(/C=C/c1ccc(I)cc1)NCCCCCN1CCC(c2c[nH]c3ccc(O)cc23)CC1` here?
Its inhibition is 2%.

Which inhibition does the source give for `CN1CCN(CC(=O)Nc2cccc(-c3ccc(-c4nc5cc(F)ccc5[nH]4)cc3)c2)CC1` here?
Its inhibition is 6%.

How did the inhibition turn out when `CCN(CC)CCN(CCN(CC)CC)c1ccc(-c2nc3cc(Cl)c(Cl)cc3[nH]2)cc1` was run?
Its inhibition is 2%.

For `Cc1ccc(-c2nc3cc(C(=O)NC4CCC(N5CCCc6ccc(C#N)cc6C5)CC4)ccc3[nH]2)cc1` (centres undefined), which inhibition is on record?
The inhibition was 0%.

With `CN(CCc1ccccn1)Cc1ccc(-c2ccc(-c3nc4ccccc4[nH]3)s2)cc1` as the molecule, how does the inhibition read?
Its inhibition is 6%.

How did the inhibition turn out when `CC(C)(C)OC(=O)NCc1ccc(Nc2nnc(-c3cccc(C(=O)NCCC(c4ccccc4)c4ccccc4)c3)o2)cc1` was run?
Its inhibition is 0%.

Which inhibition does the source give for `FC(F)(F)c1ccc2[nH]c(-c3cccc(-c4ccc(CNCC5CCCO5)cc4)c3)nc2c1` (centres undefined) here?
The inhibition was 0%.

With `NCC1CCCN1Cc1cccc(-c2ccc(-c3nc4cc(C(F)(F)F)ccc4[nH]3)s2)c1` (centres undefined) as the molecule, how does the inhibition read?
The inhibition was 0%.

Which inhibition does the source give for `O=c1sn(-c2csc3ccccc23)c2ccccc12` here?
The inhibition was 0%.

With `COc1cc(NC(=O)C(c2ccc(Cl)cc2)C(C)C)cc(OC)c1` (centres undefined) as the molecule, how does the inhibition read?
Its inhibition is 0%.

Which inhibition does the source give for `CC1(C)NC(N)=NC(=N)N1OCCCc1c(Cl)cccc1Cl` here?
The inhibition was 3%.

Which inhibition does the source give for `Cn1cc(Br)c(-c2cccc(Nc3ccnc4cc(-c5nccs5)ccc34)c2)n1` here?
Its inhibition is 0%.

How did the inhibition turn out when `CC1(C)[C@H]2CC[C@@H](CNc3nc(NCCc4c[nH]cn4)nc(Nc4ccc(Oc5ccccc5)cc4)n3)[C@@H]1C2` was run?
Its inhibition is 3%.

With `O=C(CC1NC(=O)c2ccccc21)Nc1ccc(-c2ccc(-c3nc4cc(C(F)(F)F)ccc4[nH]3)cc2)cc1` (centres undefined) as the molecule, how does the inhibition read?
Its inhibition is 0%.

How did the inhibition turn out when `CC(C)CNCc1ccc(-c2cccc(-c3nc4ccccc4[nH]3)c2)cc1` was run?
The inhibition was 0%.

Which inhibition does the source give for `Cc1cc2ccccc2n1CC(=O)N1CC(C(=O)N2CCCCC2)Oc2ccccc21` (centres undefined) here?
The inhibition was 2%.

`CC1(C)CCC(C)(C)c2c1ccc(C1CCN(CCCCNC(=O)c3ccc(-c4ccc(C#N)cc4)cc3)CC1)c2O` was tested. Which inhibition did it give?
The inhibition was 7%.

With `c1cc(-c2ccc(CN3CCN(c4ccncc4)CC3)cc2)cc(-c2nc3ccccc3[nH]2)c1` as the molecule, how does the inhibition read?
The inhibition was 0%.

`FC(F)(F)c1ccc2[nH]c(-c3ccc(-c4ccc(CNCc5cnn(-c6ccccc6)n5)cc4)cc3)nc2c1` was tested. Which inhibition did it give?
The inhibition was 0%.

Which inhibition does the source give for `OCc1ccc(-c2cncc(Nc3cccc(Cl)c3)c2)cc1` here?
The inhibition was 0%.

For `CNCCNCc1ccc(-c2ccc(-c3nc4cc(F)ccc4[nH]3)s2)cc1`, which inhibition is on record?
Its inhibition is 2%.

With `CC(C)CCNC(=N)Nc1ccc(OCCCCCOc2ccc(NC(=N)NCCC(C)C)cc2)cc1` as the molecule, how does the inhibition read?
Its inhibition is 6%.

Which inhibition does the source give for `CCOC(=O)c1ccc(NC(=O)Nc2cccc(-c3cccc(-c4nc5cccc(C)c5[nH]4)c3)c2)cc1` here?
Its inhibition is 0%.

Which inhibition does the source give for `CC(=NNc1nc2ccccc2s1)c1ccccn1` here?
Its inhibition is 0%.

How did the inhibition turn out when `Cn1cccc1C(=O)C(=O)Nc1ccc(-c2ccc(-c3nc4cc(F)ccc4[nH]3)cc2)cc1` was run?
Its inhibition is 0%.

For `COC(=O)c1cccc(CNCc2cccc(-c3cccc(-c4nc5cc(C(F)(F)F)ccc5[nH]4)c3)c2)c1`, which inhibition is on record?
Its inhibition is 6%.

Which inhibition does the source give for `COc1ccc2nccc(N/N=C/c3cccc([N+](=O)[O-])c3)c2c1` here?
Its inhibition is 0%.

With `CC(Cl)=CCc1c(C)nc2c(ccc3ccccc32)c1O` as the molecule, how does the inhibition read?
The inhibition was 8%.

How did the inhibition turn out when `Cc1cccc2nc(-c3ccc(-c4cccc(NC(=O)Nc5ccccc5)c4)cc3)[nH]c12` was run?
Its inhibition is 9%.

With `CCOc1ccc2[nH]c(C)cc(=NN=Cc3cccc(F)c3)c2c1` as the molecule, how does the inhibition read?
Its inhibition is 0%.

With `COc1ccc2nc3cc(Cl)ccc3c(NCCCCCCNc3c4ccc(Cl)cc4nc4ccc(OC)cc34)c2c1` as the molecule, how does the inhibition read?
Its inhibition is 0%.

For `c1ccc(-c2ccc(CNCc3ccc(-c4cccc(-c5nc6ccccc6[nH]5)c4)cc3)s2)nc1`, which inhibition is on record?
Its inhibition is 0%.

With `CN(C)c1ccc(CN2CCCCC(NC(=O)c3cc(-c4ccccc4Cl)cs3)C2)cc1` (centres undefined) as the molecule, how does the inhibition read?
The inhibition was 0%.

For `N=C(N)Nc1ccc(CCc2ccc(NC(=N)N)cc2)cc1`, which inhibition is on record?
Its inhibition is 0%.

How did the inhibition turn out when `COc1ccc2nccc([C@@H](O)CN3CCC(NC(=O)/C=C/c4ccc5ccccc5n4)CC3)c2c1` was run?
The inhibition was 1%.

Which inhibition does the source give for `N#Cc1ccc(N/C(=N\c2ccc(-c3ccccc3)cc2)NCCc2c[nH]c3ccccc23)c(O)c1` here?
Its inhibition is 6%.

`Cc1cccc2nc(-c3cccc(-c4ccc(CNCCNC(=O)c5ccnn5C)cc4)c3)[nH]c12` was tested. Which inhibition did it give?
Its inhibition is 0%.

Which inhibition does the source give for `NC1CCCN(Cc2ccc(-c3ccc(-c4nc5cc(F)ccc5[nH]4)s3)cc2)C1` (centres undefined) here?
The inhibition was 1%.

How did the inhibition turn out when `COc1ccccc1CCNc1nc(C)cc(N[C@@H](Cc2ccccc2)C(=O)NCCOc2ccccc2)n1` was run?
The inhibition was 4%.

With `O=C(Cn1c(SCc2cccc(F)c2F)cc(=O)c2ccccc21)N(CCn1ccnc1)Cc1ccc(-c2ccc(C(F)(F)F)cc2)cc1` as the molecule, how does the inhibition read?
Its inhibition is 0%.

`O=C(Nc1ccc(Cn2ncc(N3CCCNCC3)c(Cl)c2=O)cc1)Nc1ccc(-c2ccccc2)cc1` was tested. Which inhibition did it give?
The inhibition was 0% and 8%.

`O=C(OCc1ccccn1)c1nc2ccccc2[nH]1` was tested. Which inhibition did it give?
The inhibition was 0%.

`O=C(NCc1cccs1)[C@H](Cc1ccccc1)Nc1ccnc(NCCc2ccccc2)n1` was tested. Which inhibition did it give?
The inhibition was 0%.

With `Cc1cc(N2CCCC2)nc(NC(=N)Nc2cccc(C(F)(F)F)c2)n1` as the molecule, how does the inhibition read?
The inhibition was 1%.

How did the inhibition turn out when `Cn1ncc2ccc(Nc3nccc(-c4ccc5c(c4)c(N)nn5C)n3)cc21` was run?
Its inhibition is 0%.

`Cn1c(Cc2ccccc2)nnc1Sc1ccc(C#N)c([N+](=O)[O-])c1` was tested. Which inhibition did it give?
Its inhibition is 0%.

With `O=C(NCCN1CCCC1)c1cccc(-c2ccc(-c3nc4cc(F)ccc4[nH]3)cc2)c1` as the molecule, how does the inhibition read?
Its inhibition is 0%.

How did the inhibition turn out when `CCOc1ccc2nc3cc(NC(=O)c4ccco4)ccc3c(N)c2c1` was run?
Its inhibition is 0%.

Which inhibition does the source give for `Cc1cccc2nc(-c3ccc(-c4cccc(CN5CCN(c6ccncc6)CC5)c4)s3)[nH]c12` here?
Its inhibition is 6%.

For `Cc1ccc(CN2CCN(Cc3cccc(NC(=O)c4cccs4)c3)CC2)cc1C`, which inhibition is on record?
The inhibition was 2%.

For `CCN(CC)CCCC(C)Nc1c2ccccc2nc2c1ccc1ccccc12` (centres undefined), which inhibition is on record?
The inhibition was 3%.

Which inhibition does the source give for `CCOc1ccccc1NC(=O)C(Sc1nc(C)cc(C)c1C#N)c1ccccc1` (centres undefined) here?
Its inhibition is 0%.

For `O=C(/C=C/c1ccc(Cl)c(Cl)c1)NCCCCCN1CCC(CCNC(=O)Cc2ccc(Cl)cc2)CC1`, which inhibition is on record?
The inhibition was 0%.

For `COc1ccc(CN2CCCN(Cc3cccc(NC(=O)c4ccc(Cl)c(Cl)c4)c3)CC2)cc1`, which inhibition is on record?
Its inhibition is 5%.

How did the inhibition turn out when `CCN(CCCN1CCCCC1)c1cc(C)nc(Nc2cccc(C(F)(F)F)c2C)n1` was run?
Its inhibition is 0%.

For `COc1ccc2nc3cc(Cl)ccc3c(NCCCCNc3c4ccc(Cl)cc4nc4ccc(OC)cc34)c2c1`, which inhibition is on record?
The inhibition was 6%.

`CS(=O)(=O)NCCCNCc1cccc(-c2ccc(-c3nc4ccccc4[nH]3)s2)c1` was tested. Which inhibition did it give?
The inhibition was 6%.

For `O=C(NCc1ccc(F)cc1)Nc1ccc(-c2cccc(-c3nc4cc(C(F)(F)F)ccc4[nH]3)c2)cc1`, which inhibition is on record?
Its inhibition is 3%.

`O=C(Nc1cccc(C(F)(F)F)c1)c1ccc(S(=O)(=O)NCC2CCN(CC3CCCCC3)CC2)cc1` was tested. Which inhibition did it give?
The inhibition was 0%.

For `N[C@@H](Cc1cc(I)c(Oc2ccc(O)c(C(=O)O)c2)c(I)c1)C(=O)O`, which inhibition is on record?
The inhibition was 0%.

Which inhibition does the source give for `CC(C)CNCc1ccc(-c2ccc(CNC3CCN(Cc4ccccc4)CC3)cc2)cc1` here?
The inhibition was 4%.

`CC1(C)N=C(N)N=C(N)N1c1ccc(Cl)cc1` was tested. Which inhibition did it give?
The inhibition was 0%.
